Compounds with a hit are over-represented: about 4.2% of the library has one in this group of screens.
Wnt act = activators of Wnt/beta-catenin signaling | Wnt/beta-catenin reporter cell assay, activator, plate reader | activation, % at 9.35 µM | 300,000 compounds, 1.2% hits; in the data active = activation above about 30%, passing the limit was not always enough; inconclusive = no clear call, values can overlap the other calls
hgDAF-12 ag = activates the H. glycines DAF-12 receptor ligand-binding domain | HEK293 GAL4-hgDAF12 UAS-luciferase reporter, agonist luminescence; normalized to butyrate control | activation, % at 6.8 µM | 370,000 compounds, 1.8% hits;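 active = activation above a cutoff set at the mean of all screened compounds plus 3 SD, cut at about 10% in these data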
hcDAF-12 act = activators of H. contortus DAF-12 nuclear receptor | activation, % at 6.8 µM | 370,000 compounds, 1.4% hits | HEK293 hcDAF-12 lit1-tk-luc reporter, luminescence; 0% DMSO, 100% Δ7-dafachronic acid;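 active = activation above the mean of all tested compounds plus 3 SD, cut at about 5.5% in these data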
ssDAF12 agonist = S. stercoralis DAF-12 activation, primary screen; HEK293 ssDAF-12/GRIP1 lit1-tk-luc reporter, luminescence; % of 3 µM dafachronic acid response; activation, % at 6.8 µM; 370,000 compounds, 1% hits; AID 652126;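 active = activation above the mean over all tested compounds plus 3 SD, cut at about 0.9% in these data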
esBAF inh = SWI/SNF esBAF complex inhibition. 350,000 compounds, 2% hits. mouse ES cells, Bmi1-luciferase knock-in reporter, 24 h; 100% = twice the neutral-well signal. reporter increase, % at 12.5 µM; in the data active = activation above about 40%; inconclusive = no clear call, values can overlap the other calls;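 note: a rise in the Bmi1 reporter signal indicates esBAF inhibition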
DAX1 inh = DAX1 (NR0B1) inhibition, primary screen | HEK293T StAR-luciferase reporter, SF-1/DAX-1 repression relief | inhibition, % at 6.8 µM | 370,000 compounds, 1.1% hits | AID 652010;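 active = inhibition above the mean over all tested compounds plus 3 SD, cut at about 3.6% in these data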;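 note: higher inhibition means more luminescence from relief of DAX-1 repression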
Hits are given with their value; i = inactive; ? = inconclusive; nt = not tested or not shown.

SMILES | Wnt act | hgDAF-12 ag | hcDAF-12 act | ssDAF12 agonist | esBAF inh | DAX1 inh
Nc1cccc2c1C(=O)c1ccc(Cl)cc1C2=O | ? | i | i | i | i | 3.7
COc1cccc2cc(-c3cn4cccc(C)c4n3)c(=O)oc12 | i | i | i | i | i | i
CCc1cc2c(=O)c(-c3nc(C)cs3)coc2cc1O | 38.9 | i | i | i | 47.8 | i
COc1ccc(S(=O)(=O)N(C)C[C@@H]2Oc3ccc(NC(=O)Cc4ccccc4)cc3C(=O)N([C@H](C)CO)C[C@@H]2C)cc1 | nt | nt | nt | nt | i | nt
C[C@@H]1CN([C@H](C)CO)C(=O)c2cccc(NC(=O)Nc3cccc4ccccc34)c2O[C@H]1CN(C)C(=O)Nc1cccc2ccccc12 | nt | nt | nt | nt | i | nt
C[C@H](CO)N1C[C@H](C)[C@H](CN(C)S(=O)(=O)c2ccccc2)OCCCC[C@H](C)Oc2ccc(NS(=O)(=O)c3cn(C)cn3)cc2C1=O | nt | nt | nt | nt | i | nt
CCCc1ccc(OCc2ccc(C(=O)OC)o2)c(OC)c1 | i | nt | nt | nt | 43 | nt
COc1ccc(S(=O)(=O)N2C[C@H](O)COC[C@H]3O[C@@H](CC(=O)NCc4ccc(Cl)c(Cl)c4)CC[C@@H]32)cc1 | nt | nt | nt | nt | i | nt
Clc1cccc2sc(-c3nnc(-c4ccccc4)o3)c(Cl)c12 | nt | i | i | i | 43.8 | i
COc1ccc(NC(=O)c2cccc(F)c2)cc1Cl | nt | i | i | i | 77.2 | i
CCC(=O)N[C@@H]1CC[C@H](CCn2cc(C3CC3)nn2)O[C@@H]1CO | nt | nt | nt | nt | i | nt
O=C(CCCCn1c(=O)[nH]c2ccsc2c1=O)NCCc1ccccc1 | 37 | i | i | i | i | i
O=C(CCN1C(=O)c2cccc3cccc(c23)C1=O)N1CCOCC1 | i | 13 | i | i | 53 | i
C/C(=N\OC(=O)c1ccc(F)cc1)c1nccs1 | nt | i | i | 1.1 | i | i
CC(=O)Nc1cccc(NC(=O)c2ccc(Br)cc2)c1 | i | i | i | i | 42 | i
COc1cc(C2C3=C(CC(C)(C)CC3=O)Nc3c2c(=O)[nH]c(=O)n3Cc2ccccc2)ccc1O (stereo not given) | 33 | i | i | i | nt | i
O=C(Nc1ccc(N2CCCC2)c(Cl)c1)c1ccc(Br)o1 | nt | i | i | i | 76 | i
COC(=O)C(Cc1ccc(OC(=O)c2ccccc2Cl)cc1)N1Cc2ccccc2C1=O (stereo not given) | nt | i | i | i | 44.4 | i
C[C@@H]1CCCCO[C@@H](CN(C)Cc2ccc3c(c2)OCO3)[C@H](C)CN([C@@H](C)CO)C(=O)c2cc(NS(=O)(=O)c3cccs3)ccc2O1 | nt | nt | nt | nt | i | nt
CCCC(=O)Nc1ccc2c(c1)C(=O)N(C)C[C@@H](OC)[C@H](C)CN(Cc1ccccc1F)[C@@H](C)CO2 | nt | nt | nt | nt | i | nt
CCCCCCC1CCC(c2nc(-c3ccncc3)no2)CC1 (stereo not given) | nt | i | i | i | i | i
C[C@H](CO)N1C[C@H](C)[C@H](CN(C)Cc2ccc3c(c2)OCO3)Oc2ccc(NC(=O)Cn3cnnn3)cc2C1=O | nt | nt | nt | nt | i | nt
COc1ccc(S[C@]2(C(=O)N(C)C)CC(=O)N(c3ccccc3)[C@@H]2c2ccc(OC)cc2)cc1 | nt | 11.8 | i | i | nt | i
COc1ccc(NC(=O)Nc2ccc3c(c2)C(=O)N([C@@H](C)CO)C[C@H](C)[C@H](CN(C)Cc2ccc(C(=O)O)cc2)OCCCC[C@@H](C)O3)cc1 | nt | nt | nt | nt | i | nt
C[C@H](CO)N1C[C@H](C)[C@H](CN(C)C(=O)CCCN(C)C)OCCCC[C@H](C)Oc2ccc(NC(=O)Cc3ccccc3)cc2C1=O | nt | nt | nt | nt | i | nt
SMILES | Wnt act | hgDAF-12 ag | hcDAF-12 act | ssDAF12 agonist | esBAF inh | DAX1 inh
O=C(CCN1CCCCC1)N[C@@H]1CC[C@@H](CCNS(=O)(=O)c2ccc(Cl)cc2)O[C@H]1CO | nt | nt | nt | nt | i | nt
CSc1nc2ccc(NC(=O)c3ccc(F)c(F)c3)cc2s1 | 51 | i | i | i | nt | i
CC(C)NC(=O)N(C)C[C@H]1OCCCC[C@@H](C)Oc2ccc(NS(C)(=O)=O)cc2C(=O)N([C@@H](C)CO)C[C@H]1C | nt | nt | nt | nt | i | nt
CCc1c(C)nc2ccc(Br)cc2c1Cl | nt | i | i | i | 53 | i
C[C@H]1CN([C@@H](C)CO)S(=O)(=O)c2ccc(-c3cccc(C#N)c3)cc2O[C@@H]1CN(C)C(=O)C1CC1 | nt | nt | nt | nt | i | nt
CNc1nc2c(-c3ccc(Cl)cc3)nnn2c2ccccc12 | i | i | i | i | i | i
CS(=O)(=O)c1ccc(Cl)c(NC(=O)Cc2c(F)cccc2Cl)c1 | i | i | 5.6 | i | nt | i
Clc1ccc(C=NN2CCCCCC2)c(Cl)c1 | i | i | i | i | i | i
O=C(Nc1ccccn1)c1c(O)c2cccc3c2n(c1=O)CCC3 | nt | i | i | i | 64.4 | i
CC(C)C(=O)Nc1ccc2c(c1)C(=O)N(C)[C@H]1CC[C@@H](CC(=O)NCCCN(C)C)O[C@H]1CO2 | nt | nt | nt | nt | i | nt
C[C@@H]1CN([C@H](C)CO)S(=O)(=O)c2ccc(C3=CCCCC3)cc2O[C@@H]1CN(C)C(=O)c1ccncc1 | nt | nt | nt | nt | i | nt
O=C(Nc1ccc(NC(=O)c2cccc([N+](=O)[O-])c2)cc1)c1cccc([N+](=O)[O-])c1 | i | i | i | i | i | i
C[C@H](CO)N1C[C@H](C)[C@@H](CN(C)C(=O)Nc2ccc3c(c2)OCO3)Oc2ccc(NS(=O)(=O)c3ccccc3)cc2CC1=O | nt | nt | nt | nt | i | nt
O=C(CCc1nc2ccccc2c(=O)[nH]1)N1CCCc2ccccc21 | i | i | 5.6 | 1.3 | i | i
C/C(=N\Nc1ccc(C(F)(F)F)cn1)c1ccncc1 | i | i | i | i | i | 4.0
CC(C)c1ccc(NC(=O)C2CC3CCC2C3)cc1 (stereo not given) | i | i | i | i | 57 | i
C[C@@H]1CN([C@@H](C)CO)S(=O)(=O)c2ccc(/C=C/c3ccccc3)cc2O[C@H]1CN(C)C(=O)c1ccncc1 | nt | nt | nt | nt | i | nt
COCCNc1oc(-c2ccc(C)cc2)nc1C#N | nt | i | i | i | 65.3 | i
COc1ccc(NC(=O)c2cc3cc(OC)ccc3oc2=O)cc1 | i | i | i | i | i | i
Cc1ccc(S(=O)(=O)Nc2nc3ccc(N)cc3s2)cc1 | i | i | i | i | i | i
Cc1ccc(Nc2c(-c3ccc(C)o3)nc3cnccn23)cc1 | i | 11.6 | i | i | i | i
COc1ccccc1C=NN=C(N)C(N)=NN=Cc1ccccc1OC | i | i | i | i | nt | i
Cc1nc2ccc(S(=O)(=O)NCC(=O)N3CCc4ccccc4C3)cc2s1 | i | i | i | i | i | i
Brc1cccc(Nc2nc(-c3cccnc3)cs2)c1 | i | i | i | i | 49 | i
CC1CCC(NC(=O)CCNC(=O)c2ccc(Br)cc2)CC1 (stereo not given) | i | i | i | i | ? | 4.3
SMILES | Wnt act | hgDAF-12 ag | hcDAF-12 act | ssDAF12 agonist | esBAF inh | DAX1 inh
C[C@@H]1CN([C@@H](C)CO)C(=O)Cc2cc(NC(=O)Nc3ccc(F)cc3)ccc2O[C@H]1CN(C)S(C)(=O)=O | nt | nt | nt | nt | i | nt
Cc1ccc(S(=O)(=O)n2c(N)nc3ccccc32)cc1 | i | i | i | i | i | i
COc1ccc(-c2oc3ccccc3c(=O)c2OC(C)=O)cc1 | i | i | i | i | 75 | i
CO[C@H]1CN(C)C(=O)c2ccc(NC(=O)NC(C)C)cc2OC[C@H](C)N(Cc2ccc(-c3ccccn3)cc2)C[C@H]1C | nt | nt | nt | nt | i | nt
Cc1ccc(C(=O)Nc2cnc3ccccn3c2=O)cc1 | i | i | i | i | i | 4.0
Cc1c(C(=O)O)[nH]c2ccc([N+](=O)[O-])cc12 | i | i | 6.2 | i | nt | i

Screening data: PubChem, several laboratories
